# Assay outcomes: PubChem BioAssay, National Center for Advancing Translational Sciences (NCATS)
# Only some compounds are listed: those with a hit (about 2.3% of all), similar ones and a draw of the others.
# Akt phos inh – HTS Assay for Inhibitors of Akt Phophorylation: Primary Screen | activity change, % for hits at 50 µM | AID 651550, 2012 | 360,000 tested, 0.32% active | Neuro2A IGF-stimulated pAkt S473 HTRF, 20 min; stronger effect = lower value; in the data active = activity change below about -80%; inconclusive = mostly about -51% to -80%; note: % is set by controls: 0 for no effect and ±100 for the full control effect
#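 Single-point screen (50 µM final compound) in Neuro2A cells stimulated 20 min with 6 nM IGF at 37 deg C. After lysis, Ser473-phosphorylated Akt read by HTRF (ex 330 nm, em 615/665 nm) as the 665/615 ratio.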
# TDP-43 yeast inh – qHTS of TDP-43 Inhibitors; TDP-43 expressing yeast growth rescue, BacTiter-Glo, 24 h; Potency, µM (highest dose often 46.1 µM), inactives show at the highest dose growth rescue (activation), actives largely listed as activators; 410,000 tested, 1.8% active; AID 652104, 2013; note: potency is the fitted concentration of half-maximal effect; % of control where 0% means no effect; nearly all actives have a fitted effect of over 50% in size
#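 Readout is BacTiter-Glo luminescence of cell growth, so inhibitors register as activators. TDP-43-expressing yeast at OD600=0.02 in galactose medium, after raffinose pregrowth to mid-log, were incubated with compound for 24 hr at 30 deg C.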
# aSyn yeast inh – qHTS of alpha-syn Inhibitors | Yeast expressing alpha-synuclein, growth rescue, BacTiter-Glo, 24 h | AID 652106, 2013 | Potency, µM (doses to about 46.1 µM), for inactives: top-dose growth rescue (activation), usual class: activators | 370,000 tested, 0.14% active; note: potency is the fitted concentration of half-maximal effect; % of control where 0% means no effect; nearly all actives have a fitted effect of over 65% in size
#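 Screening used galactose-induced yeast with toxic alpha-synuclein levels, exposed to compound for 24 hr at 30 deg C. Cell growth, read with BacTiter-Glo luminescence, gave the measured signal.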
# FUS suppressor – qHTS for Suppressors of FUS Proteinopathy: Primary screen using FUS-linked yeast assay. S. cerevisiae FUS-expressing, growth rescue, OD600, 24 h. Potency, µM (top dose mostly 76.6 µM), actives largely listed as activators. 390,000 tested, 0.24% active. AID 1347120, 2019;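 note: potency is the fitted concentration of half-maximal effect; plate controls were DMSO vehicle for no effect and reference control for full effect; nearly all actives have a fitted effect of over 55% in size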
#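 Read-out: OD at 600 nm after 24hr at 30C, reporting rescue of FUS-induced yeast toxicity. Cells at OD 0.005 in galactose (2%) minimal medium; compounds tested in a dilution series; CP55940 titration from 92uM final as control.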
# Abeta rescue – qHTS for compounds that reverse cellular toxicity of Amyloid beta (A-beta) peptide in yeast: Primary Screen; yeast expressing A-beta42, growth rescue, OD600, 48 h; response scale: 0% DMSO, 100% iron-clioquinol control; Potency, µM (doses to about 46.1 µM), hits mostly activators; 410,000 tested, 0.063% active; AID 1347071, 2019; note: potency is the fitted concentration of half-maximal effect; nearly all actives have a fitted effect of over 55% in size
#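 Yeast A-beta toxicity model in growth medium with pinned compounds, 48 h at 30 C; growth read as absorbance at 600 nm. Normalized to FeCl3/clioquinol equimolar mix (positive) and DMSO (negative).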
# Active calls of the source: *; i = inactive; ? = inconclusive; / = no result shown; ! = not active in a repeat; [ ] = remark or other dose. Unless noted, calls come from the whole dose curve; as a rule, active = well fitted curve in the direction sought with a large enough effect; inconclusive = small, poorly fitted or top-dose-only effect, or another doubt; inactive = no such curve, though single readings can be large; an effect the other way counts as inactive or inconclusive.
SMILES,Akt phos inh,TDP-43 yeast inh,aSyn yeast inh,FUS suppressor,Abeta rescue
CCN1C(=O)[C@H]2[C@@H](c3ccc(-c4ccc(C(C)=O)cc4)c(OC)c3)N3CCCC[C@@]3(C(=O)OC)[C@H]2C1=O,i,14µM*,?,?,i
O=C(CSc1nccn1-c1cccc(Cl)c1)Nc1ccc2c(c1)OCCO2,i,?,6%,i,i
Cn1c(=O)n(CCCc2ccccc2)c(=O)c2c1nc1n2CCN1c1ccc(F)cc1,/,15%,/,i,i
Cc1ccc(Cl)cc1-n1ncc2c(NCCC3=CCCCC3)ncnc21,/,35µM*,/,?,i
O=C1N[C@@H](Cc2c[nH]c3ccccc23)COC(=O)[C@H](Cc2ccc(F)cc2)C/C=C\C[C@@H]1CC(=O)N(CCO)Cc1ccccc1,i,22%,6%,28µM*,i
O=C1CC(c2cccc(O)c2)c2cc3c(cc2N1)OCO3 (configuration not stated),/,-5%,/,i,i
COc1ccc(NC(=O)c2csnn2)cc1Cl,/,24%,/,i,i
COc1ccc(C(O)c2nc(-c3ccncc3)cs2)cc1 (configuration not stated),i,?,7%,i,i
O=C(O/N=C1\CCCc2ccccc21)c1cccc(Cl)c1,i,5µM*,1%,i,i
COc1ccc(CC(=O)NC2CCCc3ccccc32)cc1 (configuration not stated),i,18µM*,-1%,i,i
CCn1c(=O)c2cc(C(=O)NCCCN3CCN(c4ccc(F)cc4)CC3)sc2c2ccccc21,/,-13%,/,i,i
CCOc1cc(-c2nc(C)c(C(C)=O)n2O)ccc1OCC(=O)Nc1ccc(F)cc1,i,14µM*,-4%,i,i
O=C(COCc1cc(-c2ccc3c(c2)OCO3)on1)N1CCN(c2cccc(C(F)(F)F)c2)CC1,i,35µM*!,19%,i,i
COc1ccc([N+](=O)[O-])cc1NC(=O)CSc1ncccn1,i,7%,12%,i,i
O=C1NC[C@@H](c2ccccc2)OC(=O)[C@@H](Cc2ccc(F)cc2)CC/C=C/C[C@H]1CC(=O)N(CCO)Cc1ccccc1,i,-6%,13%,25µM*,i
CN(C(=O)c1ccc(NC(=O)Cc2cccc(NC(=O)C3CCCN(C(=O)C4CCCCC4)C3)c2)cc1)C1CCCC1 (configuration not stated),i,10%,-2%,28µM*,i
O=C(NCCc1ccc(Cl)cc1)c1c2c(nc3ccccc13)C(=O)N(C1CCCCC1)C2,/,9%,/,i,i
CC(=O)NC(c1ccccc1)c1cc(Cl)c2cccnc2c1O (configuration not stated),i,5%,?,i,?
Clc1cccc(-c2noc3ncnc(NC4CCCCC4)c23)c1,/,-2%,/,i,i
Cc1cc(C)n(-c2ccc(C(=O)N3CCc4ccccc43)cc2)n1,i,11µM*,-3%,i,i
COc1cc2c(NC3CCN(C(C)C)CC3)nc(N3CCCN(C)CC3)nc2cc1OCCOCCN1CCCC1,/,/,10%,/,/
COc1cccc(CNC(=O)c2ccc(Cl)c(S(=O)(=O)N3CCOCC3)c2)c1,i,17%,-4%,i,i
CNC(=O)C1Cc2c(-c3ccc4c(c3)OCO4)ccnc2O1 (configuration not stated),i,4%,-1%,i,i
Cc1ccnc(N2C(=O)c3cccc4c([N+](=O)[O-])ccc(c34)C2=O)c1,/,-16%,-77%,i,i
COc1ccc(C(=O)NC(c2ccccc2Cl)c2cc(Cl)c3cccnc3c2O)cc1 (configuration not stated),/,?,16µM*,i,i
SMILES,Akt phos inh,TDP-43 yeast inh,aSyn yeast inh,FUS suppressor,Abeta rescue
C[C@@H]1CN([C@H](C)CO)C(=O)c2cc(NC(=O)Nc3ccc(C(F)(F)F)cc3)ccc2O[C@H]1CN(C)C(=O)Nc1ccc(F)cc1,i,-16%,1%,28µM*,i
Cc1cccc2sc(N(Cc3cccnc3)C(=O)c3ccco3)nc12,/,18µM*,/,i,i
CC[n+]1ccnc2ccccc21,/,/,-3%,/,/
CCn1cc(C(=O)NCc2ccco2)c(=O)c2cc(S(=O)(=O)N3CCc4ccccc4C3)ccc21,i,-13%,2%,6.3µM*,i
COc1ccc(S(=O)(=O)c2cn(Cc3ccccc3)c3cc(N4CCCC4)c(F)cc3c2=O)cc1,/,-6%,/,i,i
CCCCOC(=O)c1ccc(Nc2ncnc3nc[nH]c23)cc1,i,2%,-4%,i,i
CCCCn1cc(S(=O)(=O)c2ccc(Cl)cc2)c(=O)c2cc(F)c(N3CCCC(C)C3)cc21 (configuration not stated),/,8%,/,i,i
CSC1=NC(NCCCO)c2c(sc3c2CC(C)(C)OC3)N1 (configuration not stated),-101%*,2%,-7%,i,i
O=C(CSc1nc2ccccc2n1Cc1cccc(C(F)(F)F)c1)NCc1ccccc1,/,12%,/,i,i
COc1ccc(Cl)cc1NC(=O)N1CCC2(CC1)Oc1ccccc1C(=O)N2Cc1ccc(F)cc1,/,20%,/,i,i
Cc1ccc(-c2nc3ccc(C(=O)O)cc3nc2-c2ccc(C)cc2)cc1,-123%*,0%,0%,i,i
CC(C)CN1CN(Cc2ccco2)CNC1=S,i,-6%,13%,/,i
CCN1C(=O)[C@@H]2[C@@H](c3ccc(SC4CCCCC4)c(OC)c3)N3CCCC[C@@]3(C(=O)OC)[C@@H]2C1=O,i,-22%,-1%,5µM*,i
Cc1ccc2nc(-c3ccc(Cl)cc3)c(Cc3ccccc3C(F)(F)F)n2c1,i,?,14%,i,i
Cn1c(SC/C=C/c2ccccc2)nnc1-c1cccs1,i,18µM*,17%,i,i
CCn1c(-c2csc3ccccc23)n[nH]c1=S,i,22µM*,2%,/,i
Cn1cccc1C(=O)N1CCN(c2cccc(C(F)(F)F)c2)CC1,i,?,3%,i,i
Cc1ccc(Nc2n[nH]c(C)c2[N+](=O)[O-])cc1,i,-14%,-16%,i,i
CCOC(=O)c1c(C)[nH]c(C)c1S(=O)(=O)N1CCC(C(=O)Nc2ccccc2CC)CC1,/,4%,/,i,i
C=CCc1cccc(/C=N/NC(=O)c2ccccc2Br)c1O,i,16µM*,?,i,?
CCc1nc(C)cn1S(=O)(=O)c1ccc(Cl)c(Cl)c1OC,/,?,/,i,i
O=C(COc1ccc2c3c(c(=O)oc2c1)CCC3)N1CCN(c2ccc(F)cc2)CC1,i,32µM*,8%,i,i
Cc1cc(-c2cccc([N+](=O)[O-])c2)nc2ccccc12,i,11µM*,-2%,i,i
O=S(=O)(Nc1ccc(OC(F)F)cc1)c1ccc(-c2ccon2)s1,i,3%,11%,i,i
